Common to all, as to settings: 25 µM; exposure: 24-48 hpf
The subject of test [1] is Danio rerio Tg(wt1b:EGFP) embryo, pronephros. Briefly: glomerular separation, fold change vs DMSO control; higher = glomeruli further apart (abnormal). In a few lines:
(§1)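 From 24 to 48 hpf, at 28.5°C, dechorionated Tg(wt1b:EGFP) zebrafish embryos sat in HEPES-buffered E3 with 0.003% PTU carrying 25 μM compound and 0.5% DMSO. Their pronephroi were imaged dorsally in 96-well plates filled with agarose, using 470 nm light and 10 z-slices. A Fiji macro measured distances and angles between 16 reference points that were set manually on maximum projections, and any value more than 2 SD from its feature mean was excluded. Features are expressed as fold change relative to the mean of DMSO-treated embryos imaged on the same day.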

The test system is the same in test [2]. Description: glomerular width (mean of left and right), fold change vs DMSO control; higher = wider glomerulus. Put shortly: as §1
For test [3] the test system is unchanged. Description: fraction of imaged embryos annotated as normal kidney; higher = less nephrotoxic; extreme values may be limits of the assay. In a few lines: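 Embryos of the Tg(wt1b:EGFP) zebrafish line were dechorionated and held in 12-well plates with 25 μM compound in 0.5% DMSO and 5 mM HEPES-buffered E3 containing 0.003% PTU, from 24 to 48 hpf at 28.5°C. Larvae were then anaesthetised with tricaine, set dorsal side up in agarose-filled 96-well plates, and their pronephroi imaged by widefield fluorescence at 470 nm over 10 z-slices. Each value is the fraction of embryos per treatment placed in the normal-kidney category after manual annotation of maximum projections.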

For test [4] the test system is unchanged. Briefly: pronephric angle neck segment to proximal convoluted tubule (mean of left and right), fold change vs DMSO control; higher = larger pronephric angle. Put shortly:
as §1

Counter-ions that a name gives are not always drawn. ± gives the standard deviation or the standard deviation of the averaged measurements.

In test [1], `C[C@]12CC[C@@H]3c4ccc(O)cc4CC[C@H]3[C@@H]1CCC2=O` [Estrone] yielded a glomerular separation of 0.922 ± 0.35. In test [2], this compound returned a glomerular width of 0.983 ± 0.0046. For the same compound, the “fraction of imaged embryos annotated as normal kidney” value (“fraction of imaged embryos annotated” for short) in test [3] was determined as 1. Also, the “pronephric angle neck segment” value in test [4] was 1.05 ± 0.019.

The compound `c1ccc(CNc2ncnc3nc[nH]c23)cc1` [Aminopurine, 6-benzyl] returned a glomerular separation in test [1] of 1.17 ± 0.43. Moreover, the glomerular width in test [2] is 1.01 ± 0.042. Moreover, the “fraction of imaged embryos annotated” value in test [3] came to 0.667. Moreover, the “pronephric angle neck segment” value in test [4] worked out at 1.02 ± 0.019.

`CC[C@]12CCCN3CCc4c(n(c5ccccc45)C(=O)C1)[C@@H]32` [Eburnamonine (-)]: the glomerular separation in test [1] was determined as 1.19 ± 0.41. For the same compound, the glomerular width in test [2] was 0.922 ± 0.059. Further, the “fraction of imaged embryos annotated” value in test [3] came to 1. Also, in test [4], the “pronephric angle neck segment” value is 1.03 ± 0.017.

`COC(=O)Nc1nc2cc(Sc3ccccc3)ccc2[nH]1` [Fenbendazole]: the glomerular separation in test [1] worked out at 4 ± 2.6. For the same compound, the glomerular width in test [2] came out at 0.568 ± 0.027. Besides, the “fraction of imaged embryos annotated” value in test [3] was 0. Besides, the “pronephric angle neck segment” value in test [4] came to 1.8 ± 0.13.

In the case of `CC[N+](CC)(CC(=O)Nc1c(C)cccc1C)Cc1ccccc1` [Denatonium benzoate], the glomerular separation in test [1] came to 0.973 ± 0.36. The compound further came in with a glomerular width in test [2] of 0.844 ± 0.018. Besides, the “fraction of imaged embryos annotated” value in test [3] came to 0.917. Moreover, the “pronephric angle neck segment” value in test [4] stood at 0.99113 ± 0.00026.

In turn, `CN(CCCCCCCCCCN(C)C(=O)Oc1cccc([N+](C)(C)C)c1)C(=O)Oc1cccc([N+](C)(C)C)c1` [Demecarium bromide] registered a glomerular separation in test [1] of 1.54 ± 0.77. The same compound returned a glomerular width in test [2] of 0.923 ± 0.032. In addition, the “fraction of imaged embryos annotated” value in test [3] is 1. Further, the “pronephric angle neck segment” value in test [4] worked out at 1.078 ± 0.0073.

For the compound `O=C(C1CCCCC1)N1CC(=O)N2CCc3ccccc3C2C1` (stereo not given) [Praziquantel], the glomerular separation in test [1] worked out at 1.18 ± 0.28. This compound also displayed a glomerular width in test [2] of 1 ± 0.052. Moreover, the “fraction of imaged embryos annotated” value in test [3] was found to be 0.545. Moreover, in test [4], the “pronephric angle neck segment” value is 1.02 ± 0.057.

For the compound `CN(C)CCC[C@@]1(c2ccc(F)cc2)OCc2cc(C#N)ccc21` [Escitalopram oxalate], the glomerular separation in test [1] worked out at 1.13 ± 0.38. In test [2], this compound showed a glomerular width of 0.9778 ± 0.0032. Further, the “fraction of imaged embryos annotated” value in test [3] amounted to 0.833. In addition, the “pronephric angle neck segment” value in test [4] is 0.941 ± 0.024.

The compound `CN(C)/N=N/c1[nH]cnc1C(N)=O` [Dacarbazine] came in with a glomerular separation in test [1] of 0.922 ± 0.21. Further, the glomerular width in test [2] is 0.991 ± 0.037. Moreover, the “fraction of imaged embryos annotated” value in test [3] was 1. In test [4], the “pronephric angle neck segment” value was 0.997 ± 0.06.

In test [1], `CC(C)(C)NC[C@H](O)COc1ccccc1C1CCCC1` [Penbutolol sulfate] returned a glomerular separation of 0.661 ± 0.15. The glomerular width in test [2] was found to be 0.988 ± 0.02. Also, in test [3], the “fraction of imaged embryos annotated” value was found to be 0.917. The “pronephric angle neck segment” value in test [4] came out at 1.02 ± 0.02.

In turn, `CCCCC(O)c1ccccc1` (stereo not given) [Fenipentol] came in with a glomerular separation in test [1] of 1.17 ± 0.29. In test [2], this compound registered a glomerular width of 0.993 ± 0.03. In addition, the “fraction of imaged embryos annotated” value in test [3] came to 0.833. Also, in test [4], the “pronephric angle neck segment” value was 0.967 ± 0.017.

In test [1], `CCCCN(CCCC)CCCOC(=O)c1ccc(N)cc1` [Butacaine] had a glomerular separation of 0.928 ± 0.47. The same compound had a glomerular width in test [2] of 0.939 ± 0.05. The “fraction of imaged embryos annotated” value in test [3] was 0.917. The “pronephric angle neck segment” value in test [4] is 0.9912 ± 0.0092.

Consider `CN1CCC(OC(c2ccccc2)c2ccccc2)CC1` [Diphenylpyraline hydrochloride], for which, in test [1], the glomerular separation came to 1.02 ± 0.24. In test [2], this compound yielded a glomerular width of 1.07 ± 0.053. For the same compound, in test [3], the “fraction of imaged embryos annotated” value was determined as 1. The “pronephric angle neck segment” value in test [4] worked out at 0.963 ± 0.035.

For the compound `NC[C@@H]1O[C@H](O[C@H]2[C@@H](O)[C@H](O[C@@H]3[C@@H](O)[C@H](N)C[C@H](N)[C@H]3O[C@H]3O[C@H](CO)[C@@H](O)[C@H](O)[C@H]3N)O[C@@H]2CO)[C@H](N)[C@@H](O)[C@@H]1O` [Paromomycin sulfate], the glomerular separation in test [1] is 0.691 ± 0.18. For the same compound, the glomerular width in test [2] turned out to be 1.07 ± 0.0023. The “fraction of imaged embryos annotated” value in test [3] turned out to be 0.75. In addition, in test [4], the “pronephric angle neck segment” value amounted to 0.99 ± 0.051.

Regarding `CCOc1cc(CC(=O)N[C@@H](CC(C)C)c2ccccc2N2CCCCC2)ccc1C(=O)O` [Repaglinide], the glomerular separation in test [1] was 1.44 ± 0.91. The compound further gave a glomerular width in test [2] of 0.943 ± 0.028. The “fraction of imaged embryos annotated” value in test [3] stood at 0.75. Besides, the “pronephric angle neck segment” value in test [4] amounted to 1.06 ± 0.036.

Consider `CCCCC(CC)CN1CN(CC(CC)CCCC)CC(C)(N)C1` (stereo not given) [Hexetidine], for which the glomerular separation in test [1] stood at 1.05 ± 0.29. Besides, the glomerular width in test [2] was 0.9542 ± 0.0081. Further, the “fraction of imaged embryos annotated” value in test [3] turned out to be 0.75. In addition, the “pronephric angle neck segment” value in test [4] was 0.9331 ± 0.005.

For the compound `Cc1c(O)cccc1C(=O)N[C@@H](CSc1ccccc1)[C@H](O)CN1C[C@H]2CCCC[C@H]2C[C@H]1C(=O)NC(C)(C)C` [Nelfinavir mesylate], the glomerular separation in test [1] is 0.563 ± 0.13. The glomerular width in test [2] came out at 1.05 ± 0.017. Moreover, the “fraction of imaged embryos annotated” value in test [3] is 1. The “pronephric angle neck segment” value in test [4] amounted to 0.954 ± 0.03.

In test [1], `O=C(O)c1cc(-c2ccc(F)cc2F)ccc1O` [Diflunisal] displayed a glomerular separation of 4.51 ± 2.5. Moreover, the glomerular width in test [2] turned out to be 0.881 ± 0.022. Also, the “fraction of imaged embryos annotated” value in test [3] amounted to 0.0833. Also, in test [4], the “pronephric angle neck segment” value is 1.69 ± 0.17.

On to `CC[C@H](C)C(=O)O[C@H]1C[C@H](O)C=C2C=C[C@H](C)[C@H](CC[C@@H](O)C[C@@H](O)CC(=O)O)[C@H]21` [Pravastatin], for which the glomerular separation in test [1] was determined as 1.12 ± 0.39. In test [2], the glomerular width worked out at 0.865 ± 0.051. The “fraction of imaged embryos annotated” value in test [3] stood at 1. For the same compound, the “pronephric angle neck segment” value in test [4] was 1.03 ± 0.035.

`CC(=O)CC(c1ccc([N+](=O)[O-])cc1)c1c(O)c2ccccc2oc1=O` (stereo not given) [Acenocoumarol] showed a glomerular separation in test [1] of 0.834 ± 0.45. For the same compound, in test [2], the glomerular width was 0.94618 ± 0.00069. In test [3], the “fraction of imaged embryos annotated” value was 0.8. Also, the “pronephric angle neck segment” value in test [4] is 1.07 ± 0.076.

`CCCOc1cc(N)ccc1C(=O)OCCN(CC)CC` [Propoxycaine hydrochloride] yielded a glomerular separation in test [1] of 0.859 ± 0.24. The compound also showed a glomerular width in test [2] of 0.982 ± 0.023. Moreover, in test [3], the “fraction of imaged embryos annotated” value was 0.917. Moreover, in test [4], the “pronephric angle neck segment” value is 1.01 ± 0.023.

`C=CCN1CCCC1CNC(=O)c1cc2nn[nH]c2cc1OC` (stereo not given) [Alizapride hydrochloride] registered a glomerular separation in test [1] of 1.18 ± 0.37. For the same compound, the glomerular width in test [2] amounted to 0.924 ± 0.018. Moreover, the “fraction of imaged embryos annotated” value in test [3] amounted to 0.917. The “pronephric angle neck segment” value in test [4] worked out at 1.02 ± 0.049.

The compound `CNS(=O)(=O)Cc1ccc2[nH]cc(CCN(C)C)c2c1` [Sumatriptan succinate] yielded a glomerular separation in test [1] of 0.982 ± 0.29. Also, in test [2], the glomerular width stood at 1.03 ± 0.053. Moreover, the “fraction of imaged embryos annotated” value in test [3] was determined as 1. Also, in test [4], the “pronephric angle neck segment” value came to 1 ± 0.04.

The compound `CCN(CC)CCc1nc(-c2ccccc2)no1` [Oxalamine citrate salt] showed a glomerular separation in test [1] of 0.929 ± 0.43. This compound also showed a glomerular width in test [2] of 0.933 ± 0.016. Also, the “fraction of imaged embryos annotated” value in test [3] came out at 0.917. Moreover, in test [4], the “pronephric angle neck segment” value was determined as 0.893 ± 0.035.

`C[C@H]1O[C@@H](O[C@H]2[C@@H](O)C[C@H](O[C@H]3[C@@H](O)C[C@H](O[C@H]4CC[C@@]5(C)[C@H](CC[C@@H]6[C@@H]5C[C@@H](O)[C@]5(C)[C@@H](C7=CC(=O)OC7)CC[C@]65O)C4)O[C@@H]3C)O[C@@H]2C)C[C@H](O)[C@@H]1O` [Digoxin] had a glomerular separation in test [1] of 1.43 ± 0.52. This compound returned a glomerular width in test [2] of 1.08 ± 0.023. The “fraction of imaged embryos annotated” value in test [3] is 0.75. In test [4], the “pronephric angle neck segment” value was found to be 0.9342 ± 0.0075.

The record behind these values is the supplement of paper PMC7366291.
